The text below walks through data of PubChem BioAssay AID720607 (Broad Institute, 2013).

Inconclusive results are not listed. Active and inactive are the calls of the source.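 The calls were made as follows: active = compounds that lower cell viability with a fitted half-maximal potency within a set limit tied to top dose; inconclusive = flat fitted activity from -70 to -30, or unreliable fit; inactive = flat near zero, opposite effect, or weaker potency.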

A short description of this test: cytotoxicity in CCRF-CEM lymphoblastic leukemia cells – cell-based, CellTiter-Glo ATP luminescence, 8/24/48 h, dry powder, HRAS target identification, dose response (AID 720607). The note with it: CCRF-CEM viability, 8-48 h; for activity change: top conc, at 35 µM, stronger effect = lower value.

For the compound `COc1ccc(N(C(=O)CCl)C(C(=O)NCCc2ccccc2)c2cccs2)cc1Cl` (stereo not drawn), the activity change was -85.7% (8 h series) and -98% (24 h series).

`COC(=O)c1ccc([C@@H]2c3[nH]c4ccccc4c3C[C@@H](C(=O)OC)N2C(=O)CCl)cc1`: the activity change by setting is: (8 h series) -77.8%; (24 h series) -98.1%.

Regarding `Cc1onc(C(=O)N2CCN(C(c3ccncc3)c3ccncc3)CC2)c1[N+](=O)[O-]`, the activity change (8 h series) is -2.67% and the activity change (24 h series) is -2.69%. The activity change, negative = cytotoxicity (at 35 µM (top of the series)) is -4.38% (inactive).

With `C#CCCCC(=O)NCCOCCOCCOc1ccc(N(C(=O)CCl)C(C(=O)NCCc2ccccc2)c2cccs2)cc1Cl` (stereo not drawn), the activity change was -87.7% (8 h series) and -97.5% (24 h series).

Regarding `Cc1onc(C(=O)N2CCN(C(c3ccc(Cl)cc3)c3ccc(Cl)cc3)CC2)c1[N+](=O)[O-]`, the activity change was -63.7% (8 h series) and -96.7% (24 h series).

Take `CC(C)(C)OC(=O)NCCOCCOCCOc1ccc(N(C(=O)CCl)C(C(=O)NCCc2ccccc2)c2cccs2)cc1Cl` (stereo not drawn): the activity change reads like this: (8 h series) -88.9%; (24 h series) -98.2%.
